# Screening results as filed in PubChem.
# A selection: hits, their analogues and other compounds. The true share with any hit is near 1.2%.
# GSH bead fluor: GSH bead compound fluorescence profile. GSH beads flow cytometry, compound fluorescence 488/530 nm; active compounds read high. fluorescence (KMESF) at 10 µM. hit rate 0.25% among 190,000. AID 1776; in the data active = fluorescence above about 89;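 also: glutathione beads carrying GST-tagged Bcl family fusion proteins plus one bare bead set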
# RGS7-Gao reg: human RGS7-Galphao interaction regulation; P09471; Multiplexed bead flow cytometry, RGS7-Galphao binding; actives lie on both sides; binding response (% of control), % at 10 µM; hit rate 0.35% among 220,000; AID 1439; in the data active = binding response below about 49% or above about 150%; inconclusive = no clear call, values can overlap the other calls; inactive = in between;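 also: fluorescent Galphao held in activated GDP-AlF4 state binding bead-coupled RGS7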
# Target sequence (P09471 whole entry, looked up): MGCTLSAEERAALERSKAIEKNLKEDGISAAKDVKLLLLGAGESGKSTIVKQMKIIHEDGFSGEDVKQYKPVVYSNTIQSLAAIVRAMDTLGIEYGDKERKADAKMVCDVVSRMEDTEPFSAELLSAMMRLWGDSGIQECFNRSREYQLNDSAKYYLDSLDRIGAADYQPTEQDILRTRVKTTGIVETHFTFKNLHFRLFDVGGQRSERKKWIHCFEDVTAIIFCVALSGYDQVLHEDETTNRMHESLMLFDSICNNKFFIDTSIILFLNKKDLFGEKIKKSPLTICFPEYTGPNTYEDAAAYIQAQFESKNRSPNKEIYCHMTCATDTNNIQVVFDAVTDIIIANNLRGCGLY
# RGS8-Gao: human RGS8-Galphao interaction regulation; P09471; multiplexed bead flow cytometry, RGS8-Galphao binding; actives lie on both sides; response (percent of control binding), % at 10 µM; hit rate 0.34% among 220,000; in the data active = response below about 60% or above about 140%; inactive = in between;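 also: Galphao activated as the GDP aluminium fluoride complex binding bead-coupled RGS8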
# RGS16-Gao HTS: regulators of human RGS16-Galphao interaction. hit rate 0.38% among 220,000. bead-based flow cytometry RGS16-Galphao binding, fluorescence; actives lie on both sides. O15492+P09471. binding response (% of control), % at 10 µM;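 also: Galphao activated by GDP with aluminum fluoride before binding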
# Avidin bead fluor: avidin bead compound fluorescence profile | Avidin beads, compound fluorescence 488/530 nm, flow cytometry; active compounds read high | fluorescence (KMESF) at 10 µM | hit rate 0.38% among 220,000 | AID 1775; in the data active = fluorescence above about 47
# RGS4-Gao reg: modulates binding of RGS4 to human Galphao; binding response (% of control), % at 10 µM; Multiplexed bead flow cytometry; actives lie on both sides; hit rate 0.33% among 220,000; AID 1415; in the data active = binding response below about 49% or above about 150%; inactive = in between;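 also: fluorescent Galphao activated with aluminum fluoride binding bead-coupled RGS4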
# RGS-Gao: regulators of human RGS4-Galphao interaction. shares compounds with RGS16-Gao HTS. multiplexed bead flow cytometry, RGS–Galpha-o binding. RGS4–Galpha-o binding response, % at 10 µM. hit rate 99% among 1,600. AID 1504;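 also: fluorescently labeled Galpha-o bound to GDP with aluminium fluoride binding biotinylated RGS beads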
# Target sequence (P09471 whole entry, looked up): as above
# Target sequence (P49798 whole entry, looked up): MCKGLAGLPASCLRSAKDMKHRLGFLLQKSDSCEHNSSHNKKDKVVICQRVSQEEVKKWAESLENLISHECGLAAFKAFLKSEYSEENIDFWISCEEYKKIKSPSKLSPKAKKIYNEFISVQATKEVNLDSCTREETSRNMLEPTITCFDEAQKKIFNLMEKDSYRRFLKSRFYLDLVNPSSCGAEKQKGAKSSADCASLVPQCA
# Avidin counter: interferes with biotinylated probe binding to avidin beads | shares compounds with RGS16-Gao HTS | streptavidin beads, fluorescein-biotin binding, flow cytometry | inhibition, % at 10 µM | 1,700 tested, under 10 active;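 active = inhibition above 50%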;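 also: median green fluorescence of gated singlet beads compared with DMSO control wells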
# RGS8-Gao single: confirmation of regulators of human RGS8-Galphao interaction. AID 1836. bead-based flow cytometry RGS8-Galphao binding, fluorescence; actives lie on both sides. hit rate 3% among 1,700. shares compounds with RGS16-Gao HTS. binding response (% of control), % at 10 µM; in the data active = binding response below about 72% or above about 130%; inactive = in between;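 also: Galphao activated as GDP AlF4 complex before binding bead RGS8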
# RGS7-Gao single: confirmation of regulators of human RGS7-Galphao interaction. shares compounds with RGS16-Gao HTS. bead-based flow cytometry RGS7-Galphao binding; actives lie on both sides. response (percent of control binding), % at 10 µM. hit rate 7.8% among 1,700; in the data active = response below about 75% or above about 130%; inactive = in between;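 also: fluorescent Galphao activated with GDP and aluminum fluoride binding bead-coupled RGS7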
# RGS16-Gao conf: confirmation of regulators of human RGS16-Galphao interaction; shares compounds with RGS16-Gao HTS; bead-based flow cytometry, RGS16-Galphao binding; actives lie on both sides; response (% of control binding), % at 10 µM; hit rate 4% among 1,700; in the data active = response below about 74% or above about 130%; inactive = in between;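 also: Galphao activated as the GDP aluminium fluoride complex binding bead-coupled RGS16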
# RGS4-Gao single: RGS4-Galphao interaction regulation, single point confirmation; RGS4-Galphao binding, multiplexed bead flow cytometry; actives lie on both sides; shares compounds with RGS16-Gao HTS; AID 1840; hit rate 4% among 1,700; binding response (% of control), % at 10 µM; in the data active = binding response below about 74% or above about 130%; inactive = in between
# RGS19-Gao conf: confirmation of regulators of human RGS19-Galphao interaction. shares compounds with RGS16-Gao HTS. bead-based flow cytometry RGS19-Galphao binding; actives lie on both sides. response (percent of control binding), % at 10 µM. hit rate 5% among 1,700. AID 1841; in the data active = response below about 50% or above about 160%; inactive = in between
# Hits are given with their value; – = inactive; ? = inconclusive; · = no result shown; [ ] = dose if it differs, or a comment. Unless noted, no rule for the calls is given here.
SMILES,GSH bead fluor,RGS7-Gao reg,RGS8-Gao,RGS16-Gao HTS,Avidin bead fluor,RGS4-Gao reg,Avidin counter,RGS8-Gao single,RGS7-Gao single,RGS16-Gao conf,RGS4-Gao single,RGS19-Gao conf,others
CC1CN/C(=C\C(=O)c2ccc(Cl)cc2)C(=O)N1 (configuration not stated),–,–,–,–,–,–,·,·,·,·,·,·,
COc1ccc(NC2(c3ccccc3)OC(=O)c3ccccc32)cc1 (configuration not stated),–,·,·,·,·,·,–,–,–,–,–,–,
Cc1ccc(S(=O)(=O)Nc2c(C)nn(C)c2C)cc1,–,–,–,-95,–,–,–,–,–,–,–,–,RGS-Gao=66
CCOc1ccc(NC(=O)N(CCC(C)C)C2CCN(C(C)=O)CC2)cc1,–,–,153[activator],–,–,–,–,–,–,–,–,–,RGS-Gao=127
Cc1cc(NC(=O)C(=O)c2cn(C)c3ccccc23)no1,–,165[activator],–,–,62,–,–,–,–,–,–,–,RGS-Gao=110
Cc1csc(NC(=O)C2C3C=CC(C3)C2C(=O)O)n1 (configuration not stated),–,-9.1,10.2,-19.9,–,-22.9,–,–,–,–,–,–,
Clc1ccc(-c2csc3ncnc(Cl)c23)cc1,–,–,–,–,–,–,·,·,·,·,·,·,
CC(=O)NCC(=O)OCC(=O)c1ccc(Br)cc1,–,–,–,–,–,–,·,·,·,·,·,·,
CCOC(=O)c1c(NC(=O)c2cc(-c3ccc(O)cc3)on2)sc(C(C)=O)c1C,–,–,–,344[activator],–,258[activator],–,–,145[activator],196[activator],152[activator],433[activator],
Cc1ccc(NC(=O)CSc2nnnn2-c2ccc3c(c2)OCO3)cc1C,–,–,–,–,–,–,·,·,·,·,·,·,
COCc1cc(=O)[nH]c(SCCS(=O)(=O)c2ccc(Cl)cc2Cl)n1,·,?,–,–,–,–,·,·,·,·,·,·,
Cc1[nH]n(-c2ccccc2)c(=S)c1C=Nc1ccc([N+](=O)[O-])cc1,–,–,–,9.8,–,–,·,·,·,·,·,·,RGS-Gao=86
CCOC(=O)c1cccc2c1-c1ccccc1/C2=N/O,–,–,–,–,–,–,·,·,·,·,·,·,
COc1ccc(-c2nnc(SCC(=O)c3[nH]c(C)c(C(C)=O)c3C)o2)cc1,–,–,–,180[activator],–,175[activator],–,–,–,–,–,–,
CCC(Cc1ccccc1)NC(=O)C1=C(C)C(=O)OC12CCC(C)CC2 (configuration not stated),–,31.9,55.6,–,–,–,–,–,–,–,–,–,RGS-Gao=59.0
CCOC(=O)NC1(C(F)(F)F)C(=O)NC(C)=C1C(=O)OC (configuration not stated),–,–,–,–,–,–,·,·,·,·,·,·,
O=C(CSc1nnc(-c2ccncc2)o1)Nc1ccccc1Cl,–,215[activator],–,250[activator],130,–,–,–,–,–,–,–,RGS-Gao=133
Cc1ccc(-n2nnnc2SCC(=O)c2cc(C)n(CC3CCCO3)c2C)cc1 (configuration not stated),–,–,–,–,–,–,·,·,·,·,·,·,
CCc1cc(=O)oc2c(C)c(OCC(=O)N3CCCc4ccccc43)ccc12,–,–,159[activator],–,–,–,–,–,–,–,–,–,RGS-Gao=133
O=[N+]([O-])c1cc2c(cc1/C=N/n1c(-c3ccccc3)n[nH]c1=S)OCO2,–,–,–,–,–,–,·,·,·,·,·,·,
Cc1nn(Cc2ccccc2Cl)c2sc(C(=O)Nc3ccccc3N3CCOCC3)cc12,–,–,–,–,–,–,·,·,·,·,·,·,
COc1ccc(N2CCN(C(=O)CSc3nnc(-c4ccco4)n3C)CC2)cc1,–,–,–,–,–,–,·,·,·,·,·,·,
Cc1cc(OCC(=O)Nc2ccc(F)c(F)c2)nc(C(C)C)n1,–,2.3,34,-13,–,-21,–,–,–,–,–,–,
CCN1CCN(c2c(/C=C3\SC(=S)N(Cc4ccco4)C3=O)c(C)c(C#N)c(=O)n2C)CC1,·,?,–,–,–,–,·,·,·,·,·,·,
CCOC(=O)C1(Cc2ccccc2)CCN(Cc2cc(OC)c3c(c2)OCO3)CC1,–,–,–,–,–,–,·,·,·,·,·,·,
SMILES,GSH bead fluor,RGS7-Gao reg,RGS8-Gao,RGS16-Gao HTS,Avidin bead fluor,RGS4-Gao reg,Avidin counter,RGS8-Gao single,RGS7-Gao single,RGS16-Gao conf,RGS4-Gao single,RGS19-Gao conf,others
Cc1ccc(NC(=O)CN2C(=O)N/C(=C/c3cc(C)n(-c4ccc(C(=O)O)cc4)c3C)C2=O)cc1,–,–,–,–,–,–,·,·,·,·,·,·,
O=C(NCCc1ccccc1F)/C(=C/c1cccnc1)NC(=O)c1ccccc1,–,–,–,–,–,–,·,·,·,·,·,·,
O=C(c1cccs1)N1CCc2ccccc21,–,153[activator],–,–,–,154[activator],–,–,–,–,–,–,
C/C(Cc1ccccc1)=N\NC(=O)CNC(=O)c1ccccc1Br,–,–,–,17,–,–,–,–,75,–,–,–,RGS-Gao=88
O=C(NCC(=O)N(Cc1ccccc1)C(C(=O)NC1CCCC1)c1ccco1)c1ccco1 (configuration not stated),–,–,–,–,–,–,·,·,·,·,·,·,
Cn1ccnc1SCC(=O)n1c2c(c3ccccc31)CCCC2,–,–,55,–,–,–,–,–,–,–,–,–,RGS-Gao=60
Cc1c(Cl)cccc1NC(=O)CC(C(=O)O)C1CCCO1 (configuration not stated),–,–,147.6[activator],–,–,–,–,–,–,–,–,–,RGS-Gao=136.4
CC(=O)NS(=O)(=O)c1ccc(Nc2ccc([N+](=O)[O-])c3nonc23)cc1,·,?,–,–,–,–,·,·,·,·,·,·,
Cc1ccc(C(=O)COC(=O)CCC(=O)Nc2ccccc2Cl)cc1[N+](=O)[O-],–,–,–,–,–,–,·,·,·,·,·,·,
Cc1nn(-c2cc(N3CCCC3)ccc2[N+](=O)[O-])c(=O)c2ccccc12,–,–,–,–,–,–,·,·,·,·,·,·,
CC12CCC(C(=O)Nc3cccc(Cl)c3)(C(Br)C1=O)C2(C)C (configuration not stated),–,–,–,–,–,–,·,·,·,·,·,·,
O=C(CCCCn1c(=O)[nH]c2ccccc2c1=O)NCCc1c[nH]c2ccccc12,–,–,–,–,–,–,·,·,·,·,·,·,
S=c1[nH]nc(COc2ccccc2)n1Cc1ccccc1,–,–,50.1,3.7,–,–,–,–,–,–,–,–,RGS-Gao=80.3
